According to ChEMBL document CHEMBL4513216, “Probing the Open Global Health Chemical Diversity Library for Multistage-Active Starting Points for Next-Generation Antimalarials” (ACS Infect Dis, 2020):
About 2,100 (3.2%) of roughly 65,000 compounds showed an effect of 50% or more. The median lay at about -52%. Only a selection was taken, and strong results are over-represented in it overall.

tested on: Plasmodium falciparum; test: Screen against P. falciparum Asexual Blood Stage (ABS), at 5uM; assay type: functional, Dd2; conditions: tested at 5 uM

Structure (SMILES) | INHIBITION [%]
CN1CCCCc2c1nc1c(c2N)CCCC1 | 63.8
COc1cccc(-c2noc(C3CCN(Cc4ccc(C)cc4)C3)n2)c1 (configuration not stated) | -97.2
COc1ccc(-n2cccn2)c(CN2CCC(O)(CO)CC2)c1 | -36
COc1ccc(C2CCCN2C(=O)NCCCn2cccn2)cc1 (configuration not stated) | -90.4
COC(=O)c1sc2cccc(F)c2c1CNC(=O)C1CCOC1 (configuration not stated) | -5.44
CC(=O)N1CCC[C@@H](NCc2c[nH]c3ccccc23)[C@@H]1c1ccc(C)s1 | 14.4
CNS(=O)(=O)c1cccc(C(C)NCc2nccn2C(C)C)c1 (configuration not stated) | -9.39
Cc1nc(COC[C@@H]2CCC[C@@]23CNCCO3)cs1 | 47.5
COc1cc(N2CCC3(CC(=O)N(Cc4csc(C)n4)C3)C2)ncn1 (configuration not stated) | -10.7
Nc1nc2cn(C3CCCC3)c(=O)c-2c[nH]1 | 69.9
CC(C)(C)C(=O)N1C[C@H](c2ccsc2)[C@H]2CN(Cc3cccs3)CC[C@H]21 | 29.8
Cc1ccc(C(=O)NCc2ccnc(N3CCN(C)CC3)c2)cn1 | -38.9
COc1ccccc1C1CNCCN1C(C)=O (configuration not stated) | -43.1
Cc1ccc(CNC(=O)Cn2nc(-c3ccc(F)cc3)oc2=O)cc1F | 55.6
COc1ccccc1C(O)CNCc1c(C(C)C)nn(C)c1N(C)C (configuration not stated) | 6.24
CCCOC1CCCN(c2ccnc(C(=O)NCc3ccco3)c2)C1 (configuration not stated) | 64.2
Cc1nc(CCCNC(=O)Nc2cc(F)cc(F)c2)n[nH]1 | 0.825
COc1cc(CNCCc2cc(F)cc3c2OCOC3)cc(OC)c1 | 31.1
CCOCC1CN(C(=O)C2CCOCC2)Cc2cnn(C)c21 (configuration not stated) | -57.8
COc1ccc2[nH]c3c(c2c1)CN(c1cc(NCCO)nc(N)n1)CC3 | -52.4
c1ccc(Cn2ccnc2CNC2CCCOc3ccccc32)cc1 (configuration not stated) | 42.5
CCCc1nc(C)c(C(=O)NCCn2nc3ccccn3c2=O)s1 | -201
O=C(NCc1cnc2n1CCN(Cc1ccsc1)CC2)C1CCC1 | -48.2

Structure (SMILES) | INHIBITION [%]
CN1CCc2nc(C3CCCCN3Cc3ccccc3Cl)ncc2C1 (configuration not stated) | -32.4
CCn1cc(CNCCNc2ncc(Cl)cc2Cl)cn1 | 66.6
CCn1c(CN2CCN(CCO)CC2)nc2c(F)cccc21 | 10.6
Cc1cnn(C2CCCN(C(=O)c3cn(-c4ccccc4)nn3)C2)c1 (configuration not stated) | -119
Cc1cnn(CCNCc2csc(-c3ccccc3)n2)c1 | 66.6
Cc1nc(C)n(CC2CCCN2CC(=O)Nc2ccncc2)n1 (configuration not stated) | -153
Cc1cccn2cc(CNCc3cccc4c3OCCCO4)nc12 | 53.7
COCC(=O)Nc1ccnn1-c1ccc(Cl)cc1 | 68.3
CCc1ccc(CN2CCC3(CC2)C(=O)N(C)CCN3CC2CC2)cc1 | 68.9
Cc1ccc(C(=O)N2CC[C@@H]3[C@H]2CCC(=O)N3CCN(C)C)cn1 | -2.53
N#Cc1ccc(C(=O)N2CCC(c3ncc[nH]3)CC2)cn1 | -111
Fc1ccccc1CC1CCN(Cc2cscn2)CC1 | 45
Cc1c[nH]c(CN2CCOC(c3ccc(Cl)cc3)C2)c(C)c1=O (configuration not stated) | -11.4
O=C(c1csc(I)c1)N1CCc2c(ncn2C2CC2)C1 | -41.85
c1ccc(CN2Cc3nccn3CC(Cn3cccn3)C2)nc1 (configuration not stated) | -16.2
COCCCNc1ncc(-c2cccc(F)c2)c(-c2nccn2C)n1 | -138
Cc1cc(C(=O)NCc2ccnc(N3CCN(C)CC3)c2)sc1C | -5.05
O=C(C1CCCC1)N1CCOC(c2nc(-c3ncccn3)no2)C1 (configuration not stated) | -66.9
C1CC(c2noc(C3CC3)n2)N(Cc2nnc(C3CC3)o2)C1 (configuration not stated) | -1.02
Cc1ccc(CN2CCOCC3(C2)CN(c2ccc(C)s2)C(=O)CO3)o1 (configuration not stated) | -71.8
COCCN(C/C=C/c1ccccc1)Cc1ccccn1 | 23.1
CN(C)CCNC(=O)c1ccc2ccc(N(C)CC3CC3)n2c1 | 19.9
COc1ccccc1N1CCC(CNS(=O)(=O)c2cccs2)C1 (configuration not stated) | 7.44

Structure (SMILES) | INHIBITION [%]
O=C1NCc2ccccc2CC12CCCN(Cc1ccsc1)C2 (configuration not stated) | 64.3
O=C1NC(c2ccccc2)=N[C@@]12CC[C@@H]1CN(Cc3ccncc3)C[C@@H]12 | 15.3
CCSC1=Nc2c(cnn2-c2ccc(Cl)cc2)C2=NCCCN12 | 67.3
CN1CCCN(c2nccc(-c3cc(C(=O)O)ccn3)n2)CC1 | -113
CNC(=O)[C@@H](c1ccccc1OC)N1CCC[C@H]1C(=O)NCCN(C)C | -199
COCCO[C@H]1CCN(Cc2ccsc2)[C@H]1Cc1cccnc1 | 14.6
c1ccc(CN2CCCn3nnc(Cn4cccc4)c3C2)nc1 | -33.7
Cc1cccc(N2CC[C@H]3[C@H](CO[C@@H]3CN(C)Cc3ccco3)C2)n1 | 7.29
COc1c(CNCc2ccc(Cn3cccn3)cc2)c(C)nn1C | 14.8
O=S(=O)(N1CCCCC1)N1CCCN(CC2CCCO2)CC1 (configuration not stated) | -12.8
Cc1ccc([C@]2(O)CC[C@H]3CN(Cc4cccc(F)c4F)C[C@H]32)nc1 | 45.8
CC1CCN(C(=O)C2CCN(c3ccc(Cl)cc3C#N)CC2)CC1 | 60.5
Cc1noc(C2CCN(C(=O)c3ccc(C(F)(F)F)nc3)CC2)n1 | 57
Cc1ccc(S(=O)(=O)c2ncccc2CN2CCN(CCO)CC2)cc1 | -44.3
O=C(NCc1cc[nH]n1)NCC(c1ccccc1)N1CCOCC1 (configuration not stated) | -82.7
CCCS(=O)(=O)N1C[C@H]2CC[C@@H](C1)N(Cc1cscn1)C2=O | -60
COCCNc1ncnc2c1CCN(C(=O)CC1CCC(=O)N1)CC2 (configuration not stated) | -36
O=C(COc1ccc2c(c1)CCC2)NS(=O)(=O)c1cncc(Br)c1 | -108
Clc1cccc(Cl)c1CN(CCCN1CCOCC1)Cc1cccnc1 | -6.41
CC(C)c1cc(C(=O)NCCc2nc(-c3cccnc3)n[nH]2)[nH]n1 | 14.9
COc1cc(CCC(=O)N2CCC(c3cc4ncccc4[nH]3)CC2)on1 | -0.239
